Assay outcomes as filed in PubChem BioAssay.
Sampled rows, rich in hits. Any-hit rate of the full collection: about 12%.
TDP1 inh = inhibitors of human tyrosyl-DNA phosphodiesterase TDP1; Q9NUW8; recombinant TDP1, AlphaScreen DNA substrate cleavage; Potency, µM (titrated, usually from 130 µM), hits mostly inhibitors; hit rate 0.28% among 350,000; note: nearly all actives have a fitted effect of over 40% in size
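Steps: enzyme plus compound, 15 min RT; add biotin/phosphotyrosine-FITC oligonucleotide (15 nM final), react 5 min; add donor/acceptor beads (10 ug/ml final), 10 min; read AlphaScreen. Tdp1 at 1 nM final.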
BAZ2B block = blocks human BAZ2B. Q9UIF8. AlphaScreen BAZ2B-H3K14Ac peptide displacement. Potency, µM (titrated, usually from 114 µM), actives largely listed as inhibitors. hit rate 4.4% among 360,000. AID 504333; note: nearly all actives have a fitted effect of over 60% in size
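Multi-concentration screen (max 110 uM) measuring displacement of acetylated histone H3 peptide from BAZ2B by AlphaScreen, using 50 nM protein, 50 nM peptide and 10 ug/mL streptavidin donor plus Ni-chelate acceptor beads.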
JMJD2A Tudor inh = JMJD2A Tudor domain (human) inhibition | O75164 | AlphaScreen JMJD2A-Tudor / H3K4me3 peptide binding | Potency, µM (series often up to 114 µM), actives largely listed as inhibitors | hit rate 4.4% among 390,000 | AID 504339; note: nearly all actives have a fitted effect of over 50% in size
Sfp inh = Sfp phosphopantetheinyl transferase inhibition | hit rate 3.5% among 310,000 | Potency, µM, hits mostly inhibitors | Q9F4F7 | Biochemical Sfp PPTase activity, qHTS | AID 1490;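 note: the enzyme is Sfp with the accession as filed and its product quenches rhodamine fluorescence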
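Buffer: 50 mM Hepes-Na pH 7.6, 10 mM MgCl2, 0.01% Nonidet P-40, 0.01% BSA. Enzyme 15 nM, pre-exposed to compound 15 min; substrates then added and fluorescence change tracked over 30 min.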
HP1b chromo inh = blocks HP1-beta chromodomain binding to methylated histone tails | P83916 | AlphaScreen HP1-beta / biotin-H3K9me3 peptide binding | Potency, µM (doses to about 114 µM), most hits filed as inhibitors | hit rate 0.56% among 390,000; note: nearly all actives have a fitted effect of over 70% in size
Target sequence (P83916 whole entry, looked up): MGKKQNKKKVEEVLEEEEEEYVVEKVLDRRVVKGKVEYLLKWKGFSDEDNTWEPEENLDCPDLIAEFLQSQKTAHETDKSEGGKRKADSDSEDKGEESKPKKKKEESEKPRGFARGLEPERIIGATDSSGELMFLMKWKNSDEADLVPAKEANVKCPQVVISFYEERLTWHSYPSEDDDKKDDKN
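Compound inhibition of the preformed complex between 50 nM HP1-beta and 50 nM biotinylated H3K9me3 peptide was read by AlphaScreen. Buffer was PBS pH 7.4 with 0.01% Tween-20. Incubations ran 30 min at room temperature, with 10 ug/mL donor/acceptor beads.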
G9a block = blocks human histone lysine methyltransferase G9a | Q96KQ7 | G9a H3K9 monomethylation, AlphaScreen, 2 h | hit rate 8.8% among 350,000 | Potency, µM (doses to about 102 µM), usual class: inhibitors | AID 504332; note: nearly all actives have a fitted effect of over 75% in size
Target sequence (Q96KQ7 913-1193 limits assumed): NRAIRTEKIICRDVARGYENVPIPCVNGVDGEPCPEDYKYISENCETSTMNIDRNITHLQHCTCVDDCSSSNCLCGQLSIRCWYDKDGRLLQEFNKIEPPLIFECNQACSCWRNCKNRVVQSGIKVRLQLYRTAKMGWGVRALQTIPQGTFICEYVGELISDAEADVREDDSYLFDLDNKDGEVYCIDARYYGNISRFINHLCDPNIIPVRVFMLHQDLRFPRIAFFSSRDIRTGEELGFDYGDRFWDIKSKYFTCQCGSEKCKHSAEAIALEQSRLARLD
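Enzyme 20 nM + cpd, 15 min RT; add b-H3K9 pep 500 nM / SAM 20 uM; 2 h RT; anti-H3K9me1 Ab 0.5 ug/mL + SA donor / anti-rabbit acceptor beads 20 ug/mL each, 10 min; AlphaScreen read.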
Numbers stand for hits; n = inactive; u = inconclusive; x = not tested or not shown; [ ] = remark or other dose. Calls come from the whole dose curve; as a rule, active = well fitted curve in the direction sought with a large enough effect; inconclusive = small, poorly fitted or top-dose-only effect, or another doubt; inactive = no such curve, though single readings can be large; an effect the other way counts as inactive or inconclusive.

SMILES	TDP1 inh	BAZ2B block	JMJD2A Tudor inh	Sfp inh	HP1b chromo inh	G9a block
CC(C)(C)S(=O)N1Cc2ccc(CO)cc2[C@@H]1CCO (stereo not given in full)	x	x	n	x	n	x
CCN1CCN(c2ccc(S(=O)(=O)N3CCCCC3)cc2NC(=O)c2ccc(F)cc2)CC1	n	n	u	n	n	10µM
C=CCNCCOCCOc1ccc(Cl)cc1C(C)(C)C	n	50µM	2µM	n	n	8.9µM
CC(=O)c1ccc(Nc2ccc([N+](=O)[O-])c3nonc23)cc1	x	u	n	n	n	u
COc1cc(Cl)c(NS(=O)(=O)c2cc3[nH]c(=O)c(=O)[nH]c3cc2C)c(OC)c1	n	u	n	n	n	n
O=C(N/N=C/c1cccnc1)c1ccccc1	x	n	n	n	n	n
CCC(=O)OC1(C(C)=O)CCC2C3CCC4=CC(=O)CCC4(C)C3CCC21C (stereo not given)	x	x	n	x	n	x
Brc1cc2c(cc1-c1nc3ccccc3s1)OCO2	n	n	n	n	n	39.8µM
Cn1c(-c2ccccc2)c(C(=O)CC#N)c2ccccc21	n	n	n	n	n	n
Cc1ccc(NS(=O)(=O)N(C)C)cc1	n	n	n	n	n	n
CC(=O)Nc1ccc(S(=O)(=O)N2CCc3nc(COc4ccccc4)c4c(c3C2)CO[C@@H](C)C4)cc1	n[12.3 µM]	x	x	n	x	x
Cc1ccc(N2C(=O)C3C4C=CC(CNC(=S)N5CCN(c6cccc(C)c6)C(C)C5)(O4)C3C2=O)cc1 (stereo not given)	n	n	18µM	20µM	25µM	2µM
O=C(CSc1ncn(-c2ccccc2)n1)Nc1nncs1	n	n	n	n	n	u
COc1ccc(-n2c(COc3ccccc3)nnc2SCC(N)=O)cc1	n	n	n	n	n	45µM
COc1c(/C=N/Nc2ccc([N+](=O)[O-])cc2[N+](=O)[O-])c(C)nn1-c1ccccc1	n	n	n	n	n	n
O=C1Nc2ccccc2Nc2ncccc21	n	n	n	n	n	u
Cc1ccccc1N=Cc1cc2c(cc1[N+](=O)[O-])OCO2	n	u	u	n	n	45µM
CC(C)c1ccc(OCC(=O)NNC(=S)NC(=O)c2ccco2)c(Br)c1	n	n	u	n	n	n
C/C(=N\N1CCN(C)CC1)c1ccc(Cl)c(Cl)c1	n	n	n	n	n	n
COc1cc(F)c(S(=O)(=O)N2CCCN(S(=O)(=O)c3ccc4c(c3)OCCO4)CC2)c(F)c1	n	x	n	x	x	x
O=[N+]([O-])c1cccc(/C=N/n2c(COc3ccccc3)n[nH]c2=S)c1	n	u	56µM	56µM	n	n[0.501 µM]
CCOc1ccc(-c2nc(CSCC(=O)N3CCN(C(=O)c4ccco4)CC3)c(C)o2)cc1	n	n	n	n	n	50.1µM
CC(=O)Nc1ccc(-c2csc(NC(=O)Cc3ccccc3F)n2)cc1	x	n	n	n	n	40µM
COc1cccc(NC(=O)C2CCCN(S(=O)(=O)c3cn(C(C)C)cn3)C2)c1 (stereo not given)	n	n	n	x	n	n
COc1ccc(C(=S)N2CCOCC2)cc1OS(=O)(=O)c1ccccc1[N+](=O)[O-]	n	n	n	n	u	3.16µM
SMILES	TDP1 inh	BAZ2B block	JMJD2A Tudor inh	Sfp inh	HP1b chromo inh	G9a block
COc1ccccc1NC(=O)C1=C(C)Nc2nc(SCc3cccc(F)c3)nn2C1c1ccc(C(=O)O)cc1 (stereo not given)	x	50.1µM	n	x	n	n[12.7 µM]
COc1ccc(NC(=O)CN(C)CC(=O)Nc2sc3c(c2C(N)=O)CCC3)cc1	n	n	n	x	n	50µM
O=C(NC(NC(=S)Nc1ccccc1C(=O)O)C(Cl)(Cl)Cl)c1ccco1 (stereo not given)	n	n	79µM	40µM	n	10µM
CC(CC(=O)Nc1ccccc1)NCCCN1CCCC1=O (stereo not given)	x	50µM	0.71µM	n	79µM	8.9µM
Cc1ccc(-c2cccc(-c3cc(=O)oc4ccc(C(C)(C)C)cc34)c2)cc1	n	x	n	n	n	n
c1ccc(C2c3[nH]c4ccccc4c3CCN2Cc2cccn2-c2ccccn2)nc1 (stereo not given)	n	20µM	u	n	n	u
O=C(Cc1ccc([N+](=O)[O-])cc1)Nc1cccc(C(=O)N2CCCC2)c1	n	x	n	x	n	x
COc1ccc(CCNC(=O)c2cc(-c3ccc(Cl)cc3)on2)cc1OC	n	n	n	x	n	n
O=C1/C(=N/n2cnnc2)c2ccccc2N1Cc1ccccc1	n	n	x	45µM	x	u
COc1ccc(N2C(=O)CC2(C#N)c2ccc(OCc3ccccc3)cc2)cc1 (stereo not given)	n	n	n	n	n	n
CCCSCC(=O)Nc1ncc2c(n1)-c1ccccc1CC2	n	56µM	u	n	n	8.9µM
COc1ccc(C2CC(C)(c3ccc(OC)cc3OC)Nc3ccccc3N2)c(OC)c1 (stereo not given)	n	n	n	n	n	n
O=C(NCC1CCCO1)C(=O)N/N=C/c1ccc(OCc2ccccc2Cl)cc1 (stereo not given)	x	x	45µM	x	n	x
COc1cccc(/C=N/N2CCN(c3ccncc3S(=O)(=O)N3CCCCC3)CC2)c1	n	40µM	u	n	u	50µM
CN(C)CCN(C(=O)c1ccc2ccccc2c1)c1nc2ccc(F)cc2s1	n	n	u	n	n	44.7µM
COCCn1nnnc1C(c1ccccc1OC)N1CCN(c2ccccc2)CC1 (stereo not given)	n	n	44.7µM	n	n	44.7µM
CN(C)c1ccc(C(CNS(=O)(=O)c2ccc(F)cc2)N2CCCC2)cc1 (stereo not given)	n	u	u	x	n	n
Cn1cccc1/C=N/NC(=O)c1cccc(OC(F)(F)C(F)F)c1	n	u	79.4µM	n	u	u
CC1(C)CC(=O)C2=C(C1)NC1=C(C(=O)c3ccccc31)C2c1ccc(O)cc1 (stereo not given)	n	40µM	n	n	n	25µM
O=C(Nc1nc(-c2ccco2)c(-c2ccco2)s1)c1cnccn1	n[0.505 µM]	u	n	x	n	10µM
O=C(CCCN1C(=O)/C(=C/c2ccccc2Cl)SC1=S)N1CCOCC1	n	79µM	22µM	n	n	n
COc1ccc(Cl)cc1C(=O)Nc1ccc2oc(-c3ccc(C(C)(C)C)cc3)nc2c1	n[12.3 µM]	n	n	x	n	n
CCOc1cccc(/C(O)=C2/C(=O)C(=O)N(CCN3CCOCC3)C2c2ccncc2)c1 (stereo not given)	n	u	x	n	x	x
CC(C(=O)Nc1ccccc1C(F)(F)F)N1CCN(C)CC1 (stereo not given)	x	79µM	25µM	n	u	n[0.501 µM]
S=c1nc(C23CC4CC(CC(C4)C2)C3)[nH][nH]1	x	n	3.5µM	56µM	n	n
Cc1ccc(CN(C(=O)COc2ccc(Br)cc2)C2CCS(=O)(=O)C2)o1 (stereo not given)	n	u	25.1µM	n	n	n
COc1ccc(N2CCN(C(CNC(C)=O)c3ccco3)CC2)cc1 (stereo not given)	n	n	n[11.4 µM]	n	n	u
C(=N\n1c2ccccc2c2ccccc21)/c1ccccc1	n	n	n	n	n	n
O=C(CSc1ccc2ccccc2n1)c1ccccc1	x	n	n	n	n	x
